We go through 95 molecules from PubChem BioAssay AID431 (Sanford-Burnham Center for Chemical Genomics, 2006).

Hit rate of the full screen: of about 63,000 compounds, about 1,100 (1.7%) were called active. For the sample, actives were picked, then their nearest neighbours and some compounds at random. Potency and affinity values are given separately. A number with no mark means an inactive call.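 The calls were made as follows: active = compounds whose percent cytotoxicity in the single-dose primary screen, scaled between solvent and toxic-drug controls, exceeds 50; inactive = the rest.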

The nature of the assay: viability loss of HPDE-C7K cells – cell-based, fluorescence, HTS, primary screen (AID 431).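 Also: 0% = DMSO solvent wells and 100% = doxorubicin-treated wells.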 As to conditions: HPDE-C7K KRASV12 cells, Alamar Blue viability, 48 h; at 10 µM; active compounds read high.
On to `O=C(Cc1ccc(Cl)cc1)Nc1ccc(-c2nnc(-c3ccco3)o2)cc1`, for which the cytotoxicity is 4.4%. As for `COc1ccc(NC(=O)CSc2nnc(-c3ccco3)n2C)cc1`, the figure is 0.5%; as for `COc1ccc(CCNC(=O)CC2Nc3cc(C)c(C)cc3NC2=O)cc1OC` (stereo not given), 0%. The value for `C=CCOC(=O)C1=C(C)NC(SCC(=O)N(CC)CC)=C(C#N)C1c1ccco1` (stereo not given) was -4.1%; that for `Nc1c(NCCCN2CCOCC2)c2ccccc2oc1=O` was 6.2%. The value for `CC1(C)c2ssc(=S)c2-c2ccccc2N1C(=O)c1ccco1` was -6.9%; that for `CCn1c(=O)c(C(=O)Nn2c(C)nc3ccccc3c2=O)c(O)c2ccccc21` was 17.6%.

As to `CCCCS(=O)(=O)/C=C\C1C2C=CC(C2)C1S(=O)(=O)CCCC` (stereo not given), the cytotoxicity was -2.6%. The value for `Cc1sc2ncnc(NCc3ccco3)c2c1C` was 0.5%. For `COc1ccc(N2CCN(C(=O)c3cc4c(-c5cccc(OC)c5)nn(C)c4s3)CC2)cc1`, the cytotoxicity is 15.7%. The value for `O=C(c1cccc(COc2ccc(Cl)cc2Cl)c1)N1CCN(c2ccccn2)CC1` was 99% (active); that for `Cn1c(=O)oc2cc(S(=O)(=O)NCCC(=O)NCCc3ccccc3)ccc21` was 0.1%. The value for `O=C(Nc1nccs1)C1CCN(S(=O)(=O)c2cccnc2)CC1` was -8.7%. Regarding `Oc1ccc2cccnc2c1`, the cytotoxicity was 4.8%. The value for `O=C(COc1cccc2cccnc12)Nc1nccs1` was 8.2%. As to `CCOC(=O)c1c(NC(=O)c2cccs2)sc(C)c1CC`, the cytotoxicity is 2.4%. The value for `Cc1noc(/C=C/NCc2cccnc2)c1S(=O)(=O)N(C)CC(=O)N1CCc2ccccc21` was 2.4%; that for `CCCOC(=O)c1ccc(OC(=O)c2ccco2)cc1` was 1.8%; that for `O=C(O)C1C2C=CC3(CN(Cc4ccncc4)C(=O)C13)O2` (stereo not given) was -2.7%.

As for `CCOC(=O)C1=C(C)NC2=C(C(=O)CCC2)C1c1cc(OC)ccc1OC` (stereo not given), the cytotoxicity was 1.4%. With `Nc1ccc(-c2nc3ccc(-c4nc5ccccc5o4)cc3[nH]2)cc1`, the cytotoxicity is 66.5% (active). The value for `CCOC(=O)Cn1nnnc1C(CC)N(Cc1cccs1)Cc1cc2cc(C)ccc2[nH]c1=O` (stereo not given) was -3.3%. As for `Cn1c(CN2CCOCC2)nnc1SCC(=O)Nc1nccs1`, the figure is 1.8%; as for `c1cncc(Nc2nc(-c3cccnc3)cs2)c1`, 15%; as for `Cn1nnnc1Sc1nc(-c2cccnc2)nc2ccccc12`, 109% (active). As for `Cc1cc(C)n(CC(O)Cn2c3ccccc3c3ccccc32)c(=O)n1` (stereo not given), the figure is 11.5%; as for `O=C(CN1CCc2ccccc2C1)Nc1ccccc1N1CCCCCC1`, 62.4% (active); as for `O=C(CN1CCN(C(=O)c2cccs2)CC1)NC1CCCCC1`, -4.4%. Regarding `Cc1ccc(C)c(OCC(=O)Nc2nonc2NC(=O)COc2cc(C)ccc2C)c1`, the cytotoxicity was 74.3% (active). As for `O=C(CC12CC3CC(CC(C3)C1)C2)N1CCOCC1`, the figure is -7.8%; as for `Cc1cc(C)n(-c2nnc(C)n2/N=C/c2cc(Br)ccc2OCc2ccccc2)n1`, 65.2% (active); as for `CC(C)(C)c1cc(C(=S)N2CCN(CCO)CC2)cc(C(C)(C)C)c1O`, -13.9%. `CCOC(=O)CCCCNCc1ccccc1`: the cytotoxicity was -6.1%. As for `Cc1ccc2[nH]c3c(c2c1)CCC3=O`, the figure is -12.2%; as for `NC(=O)c1cc2ccc(O)cc2oc1=NCc1ccccc1`, 4.1%. Consider `CCOC(=O)c1c(NC(=O)CSc2nc3c(c(=O)n(C)c(=O)n3C)n2C(C)C)sc(C)c1C`, for which the cytotoxicity was 77.5% (active). Take `COC(=O)c1ccsc1NC(=O)C1COc2ccccc2O1` (stereo not given): the cytotoxicity was 4.6%. On to `CCN(CC)S(=O)(=O)c1ccc(NC(=O)Cn2cnc3ccccc3c2=O)cc1`, for which the cytotoxicity is -6.7%. The value for `Cc1ccc(C(C)C)c(OCc2nnc3n2CCCCC3)c1` was -8.3%; that for `N#CC1=C(SCC(=O)c2ccccc2)NC2=C(C(=O)CCC2)C1c1ccco1` (stereo not given) was 41.2%.

Take `c1cc(CNc2ccc3c(c2)OCO3)ccn1`: the cytotoxicity was -0.7%.

Regarding `CCOC(=O)Nc1ccc2c(c1)N(C(=O)CCN1CCOCC1)c1ccccc1S2`, the cytotoxicity is 0.3%. The value for `COc1cccc(-c2nn(-c3ccccc3)cc2CO)c1` was 7.7%; that for `CCOC(=O)c1sc2nc(-c3ccco3)c3c(c2c1N)CC(C)(C)OC3` was 57.4% (active); that for `COc1ccc(OCCC(=O)Nc2cc(C)on2)cc1` was 1.4%. As for `COC(=O)c1c(F)c(F)c(N2CCOCC2)c(F)c1F`, the figure is -3.4%; as for `c1cn2cc(CN3CCOCC3)nc2s1`, -3.4%.

As to `Cc1nn2c(-c3ccc(Cl)cc3Cl)nnc2s1`, the cytotoxicity was -0.2%. In the case of `Oc1ccc(-c2nc(-c3ccc(O)c(O)c3)cs2)cc1`, the cytotoxicity is 79.5% (active). As for `O=C(Nc1ccc(CN2CCOCC2)cc1)c1cc2ccccc2o1`, the figure is 5.8%; as for `Cc1cc(C(=O)OCC(=O)NC(=O)NC(C)(C)C)c(C)o1`, -3.4%. The value for `CC(C)C1Cc2c(sc3c2c(=O)n(Cc2ccccc2)c2nncn32)CO1` (stereo not given) was 1.7%. The value for `COc1cc(C2C(C(=O)OC(C)C)=C(C)Nc3[nH]c(=O)[nH]c(=O)c32)ccc1O` (stereo not given) was -5.8%. Regarding `N#Cc1c(NCCCO)nc(-c2ccccc2)c2c1CCCC2`, the cytotoxicity was 20.2%. For `COCCn1c(SC(C)C(=O)Nc2ccc3c(c2)OCCO3)nc2ccccc2c1=O` (stereo not given), the cytotoxicity was -20.1%. The value for `C=CCOC(=O)c1[nH]c2c(c1C)C(=O)CC(c1ccco1)C2` (stereo not given) was 67.6% (active); that for `CCC1CCCCN1S(=O)(=O)c1ccc(C(=O)Nc2nnc(-c3ccccc3Cl)o2)cc1` (stereo not given) was 76.1% (active); that for `Cc1nnn(C23CC4CC(CC(C4)C2)C3)n1` was 4.5%.

With `COC(=O)c1c(N)sc(C(C)=O)c1C`, the cytotoxicity was 0%. As for `CC(=O)C1=C(O)C(=O)N(CCN2CCOCC2)C1c1ccc(N(C)C)cc1` (stereo not given), the figure is -11.6%; as for `CSc1ccc2[nH]c(=O)cc(C)c2c1`, -15.6%; as for `CCOC(=O)CC(=O)Nc1nnc(C(C)C)s1`, -20.6%. Turning to `COc1ccc(-c2cc(C(F)(F)F)n3nc(C(=O)Nc4cc(C)on4)cc3n2)cc1OC`, the cytotoxicity was 8.1%. The value for `COC(=O)COc1ccc(S(=O)(=O)Nc2cc(OC)ccc2OC)cc1` was 0%. As for `CCOc1ccc(C2C3=C(CCCC3=O)Nc3nc(C(F)(F)F)nn32)cc1OC` (stereo not given), the figure is 1.4%; as for `Cc1cc(C(=O)CSc2nnc(NCc3ccccc3)s2)c(C)n1C`, 65.2% (active); as for `Cc1nc2ccccc2c(=O)n1/N=C/c1c(O)ccc2oc3c(c12)CCCC3`, 72.1% (active). On to `Cc1ccc(CNc2ncc(-c3ccc4c(c3)OCO4)n2C)cc1`, for which the cytotoxicity was -5.9%. The value for `Nc1cc(N)cc(-c2nc3ccccc3o2)c1` was 15.3%; that for `COc1ccc(CCNc2oc(COc3ccccc3F)nc2C#N)cc1` was 23.7%. For `CCOC(=O)N1CCN(C(=O)c2cnn3c(C(F)F)cc(-c4ccc(C)cc4)nc23)CC1`, the cytotoxicity was 4.7%.

As to `O=C(Nc1ccc2oc(-c3cccnc3)nc2c1)c1cccnc1`, the cytotoxicity was 3.2%. As for `N#CC1=C(N)Oc2c(ccc3cccnc23)C1c1cccnc1` (stereo not given), the figure is 42.1%. As for `CCCCSc1nnc(C)c(=O)[nH]1`, the figure is -3.8%.

On to `COCCCN1C(=O)c2[nH]nc(-c3cc(C)cc(C)c3O)c2C1c1ccc(O)c(OC)c1` (stereo not given), for which the cytotoxicity was 12%. Regarding `Cc1c(Cl)cccc1Nc1ccccc1C(=O)O`, the cytotoxicity was 46%. As for `CCOC(=O)CSc1nc2cc(C)ccc2cc1C#N`, the cytotoxicity was -2.4%. `COc1ccccc1N1CC(O)=C(c2nc3ccccc3c(=O)[nH]2)C1=N`: the cytotoxicity is 26.5%. Take `Cc1nc(NC(=O)c2ccccc2)sc1-c1csc(NCc2ccco2)n1`: the cytotoxicity was 73.6% (active). The value for `CCOC(=O)C1CCN(c2c(N(C)Cc3ccco3)c(=O)c2=O)CC1` was 11%; that for `Cc1ccccc1NC(=O)N1C2CCCC1CC(NC(=O)C1CC1)C2` (stereo not given) was 54.6% (active). In the case of `O=C(c1c[nH]c2ccccc12)C(O)C(c1ccccc1)N1CCOCC1` (stereo not given), the cytotoxicity is -15.9%. The value for `Cc1cccc(N2CCN(C(=O)c3ccc(Cl)c(S(=O)(=O)NCc4ccco4)c3)CC2)c1C` was 55.9% (active). The value for `CCCn1c(N)c(C(=O)CSc2nnc(-c3ccco3)n2Cc2ccccc2)c(=O)[nH]c1=O` was -9.1%; that for `CCOc1ccccc1OCC(=O)O` was 6.8%.

For `O=C(Oc1cccc(Br)c1)c1cccnc1`, the cytotoxicity was -13.7%. The value for `COc1ccccc1N1CCN(CC(=O)Nc2c(C)n[nH]c2C)CC1` was 0.8%; that for `CCn1c(=O)cc(OCC(=O)N2CCN(C(=O)c3ccco3)CC2)c2ccccc21` was -0.6%. As for `Cc1nc(N2CCN(C(=O)c3ccco3)CC2)c2c3c(sc2n1)CCC3`, the figure is 2.2%. The value for `CCOC(=O)CSC1=C(C#N)C(=O)NC2(CCCCC2)S1` was 13.8%; that for `CCCCn1cnc2sc3c(c2c1=N)CCCC3` was -7.6%; that for `O=C(O)COc1ccc2nsnc2c1Cl` was -27.6%.

On to `COc1ccc(CCN2C(=O)c3[nH]nc(-c4ccccc4O)c3C2c2ccccc2)cc1OC` (stereo not given), for which the cytotoxicity was 24%. As for `Cn1nnnc1SCC(=O)N1CCc2ccccc2C1`, the figure is -12.2%. The value for `c1ccc(Cn2nnc3c(N4CCCCCC4)ncnc32)cc1` was -2.6%.
